Results: PubChem BioAssay AID1117361 (Southern Research Institute, 2015)
The whole screen tested about 3,600 compounds, of which about 900 (25%) were called active. A selection follows. Potency and affinity values are given separately. Unmarked numbers belong to inactive results. The rule behind the calls is not given here.

These compounds were tested against Protein Tat (Human immunodeficiency virus type 1 group M subtype B (isolate HXB2)) (UniProt P04608) (assay: inhibitors of Tat binding to TAR RNA, dose response, counter-screen for Vif-APOBEC3G degradation inhibitor project, biochemical, fluorescence polarization, FAM-labeled TAR RNA (AID 1117361)). Settings: outcome: dose series up to 100 µM unless noted; series mostly up to 100 µM; inhibition: at the top concentration.

Row | Compound | outcome | inhibition
1 | Cc1ccc(S(=O)(=O)Nc2ccc3c(c2)c2c(n3S(=O)(=O)c3ccc(C)cc3)CCCC2=O)cc1 | inactive | –
2 | CCCNC(=O)c1ccc2c(c1)C1C3CCC(C3)C1C(c1ccccc1)N2 (configuration not stated) | inactive | –
3 | Cc1ccc(S(=O)(=O)NC(CC(C)C)C(=O)N2CCN(C/C=C/c3ccccc3)CC2)cc1 (configuration not stated) | inactive | –
4 | O=C(CNC(=O)c1cccs1)OCC(=O)c1ccc2ccccc2c1 | – | 4.05%
5 | c1ccc(-c2nnc(-c3ccncc3)o2)cc1 | – | 0.68%
6 | O=C(COC(=O)COc1ccc(Cl)cc1Cl)NC1CCCCCC1 | – | 2.47%
7 | O=C(CC1NC(=O)NC1=O)Nc1cccc2ccccc12 (configuration not stated) | – | 2.7%
8 | CC(NC(=O)CC1Nc2ccccc2NC1=O)c1ccccc1 (configuration not stated) | – | 17.6%
9 | COc1ccc(NC(=O)c2cc3ccccn3n2)cc1 | – | 13.5%
10 | COc1ccc(OC)c(C2NC(=O)NC(C)=C2C(=O)Nc2ccc(C)cc2)c1 (configuration not stated) | – | 0.68%
11 | Cc1cccc(C)c1OCCOCCN1CCN(C)CC1 | inactive | –
12 | CCN(CC)c1ccc(C(=C2C=CC(=[N+](CC)CC)C=C2)c2ccccc2)cc1 | inactive | –
13 | O=C(Nc1nccs1)C1CCCN(S(=O)(=O)c2cccc3cccnc23)C1 (configuration not stated) | inactive | –
14 | Cn1c(C(=O)N[C@@H](C(=O)O)c2ccccc2)cc2cc(Cl)ccc21 | – | 29.1%
15 | COc1ccc2nc(SCC(=O)NN)cc(C)c2c1 | – | 4.05%
16 | Cc1ccc(SCCC(=O)NCc2ccco2)cc1 | inactive | –
17 | CC(C)(C)c1nnc(NC(=O)c2ccc(Cl)nc2)s1 | inactive | –
18 | N#Cc1ccccc1CN1C(=O)S/C(=C/c2cccn2-c2ccc(C(=O)O)cc2)C1=O | – | 22.4%
19 | Cc1ccc(C(=O)O)cc1-c1ccc(/C=C2/NC(=O)N(c3ccccc3)C2=O)o1 | – | 10.3%
20 | CCNc1nc(OCCNS(=O)(=O)c2cc(C)ccc2C)nc(N(C)C)n1 | – | 2.03%
21 | COc1ccccc1NC(=O)C(C)NS(=O)(=O)c1ccc(F)cc1 (configuration not stated) | – | 7.5%
22 | CCc1ccc(OCCNC(=O)c2cccs2)cc1 | – | 1.35%

Row | Compound | outcome | inhibition
23 | COc1ccccc1NC(=O)CN(c1ccccc1OC)S(=O)(=O)c1ccccc1 | – | 3.3%
24 | Cc1c(C(=O)NCc2cccnc2)oc2ccccc12 | – | 1.35%
25 | CCc1cccc(NC(=O)CCCCCC2NC(=O)NC2C)c1 (configuration not stated) | inactive | –
26 | COC(=O)C1=C(C)NC(=O)C1(NS(=O)(=O)c1ccc(C)cc1)C(F)(F)F (configuration not stated) | – | 2.05%
27 | Cc1ccc(C)c(NC(=S)NCc2ccccc2)c1 | – | 9.07%
28 | CN1c2ccsc2/C(=N/NC(=O)c2c(F)cccc2F)CS1(=O)=O | – | 10.2%
29 | O=C(O)C1=C(C(=O)Nc2ccc(F)c(Cl)c2)CCCC1 | – | 10.1%
30 | COC(=O)CSc1nnc(CNC(=O)c2cccs2)n1-c1cc(OC)ccc1OC | inactive | –
31 | Cc1ccc(NC(=O)CSc2nnc(C3CCCCC3)n2N)cc1F | – | 0.68%
32 | CCOC(=O)C1CCCN(c2ncnc3c2cnn3-c2ccc(Cl)cc2)C1 (configuration not stated) | – | 29.7%
33 | O=C(O)c1cccc(S(=O)(=O)Nc2ccccc2Cl)c1 | inactive | –
34 | COc1cccc(NC(=O)C2CCCN2C(=O)OCc2ccccc2)c1 (configuration not stated) | – | 4.05%
35 | CCOc1cccc(NC(=O)C2CCCN(S(=O)(=O)c3ccc(OC)cc3)C2)c1 (configuration not stated) | inactive | –
36 | O=c1nc(N2CCOCC2)nc2n1CCO2 | – | 0.68%
37 | Cc1cc(=O)n2nc(N3CCCC(C(=O)NC4CCC(C)CC4)C3)sc2n1 (configuration not stated) | inactive | –
38 | CN(C)c1nc(OCCNC(=O)COc2ccc(Cl)cc2Cl)nc(N2CCOCC2)n1 | inactive | –
39 | Cc1ccc(NC(=O)CSc2nc(CSc3ccc(C)cc3)cc(=O)[nH]2)cc1 | inactive | –
40 | CCCCC(=O)Nc1ccc(C(=O)NN2C(=O)c3ccccc3C2=O)cc1 | – | 2.73%
41 | O=C1c2cnc3nc(SCc4ccccc4)nn3c2CC2c3ccccc3CCN12 (configuration not stated) | – | 1.36%
42 | CC(=O)Nc1ccc(S(=O)(=O)Nc2ccc(NC(=O)c3ccco3)cc2)cc1 | inactive | –
43 | COc1ccc(S(=O)(=O)NCCSCc2ccco2)cc1Cl | – | 23.9%
44 | FC(F)(F)c1cccc(Oc2ccc3c(C(F)(F)F)cc(C(F)(F)F)nc3n2)c1 | inactive | –

Row | Compound | outcome | inhibition
45 | O=C(Cc1c(F)cccc1Cl)NNC(=O)c1ccccc1Cl | inactive | –
46 | CCc1ccccc1NC(=O)CC(O)(C(=O)OC)C(F)(F)F (configuration not stated) | – | 2.05%
47 | O=C(CN1C(=O)NC2(CCCCC2)C1=O)NCCC1=CCCCC1 | – | 6.76%
48 | O=C(CN1C(=O)NC2(CCCCCCC2)C1=O)NCc1ccc2c(c1)OCO2 | – | 2.03%
49 | Cc1ccc(C(=O)COC(=O)CNC(=O)Cc2ccccc2)cc1[N+](=O)[O-] | inactive | –
50 | O=C(CN1C(=O)NC(c2ccc(F)cc2)C1=O)Nc1ccc2c(c1)OCCO2 (configuration not stated) | – | 1.65%
51 | O=C(CSc1nnc(-c2cccs2)o1)OC1CCCCC1 | inactive | –
52 | O=C1COc2ccc(C(=O)NCc3ccco3)cc2N1 | – | 6.76%
53 | CC1=C(C(=O)NCc2ccco2)C2(CCC(C)CC2)OC1=O (configuration not stated) | – | 15%
54 | Fc1ccc2[nH]c3c(N4CCc5ccccc5C4)ncnc3c2c1 | inactive | –
55 | CC1CCN(C(=O)C2c3ccccc3C(=O)N3CCc4ccccc4C23)CC1 (configuration not stated) | inactive | –
56 | COc1ccc(-n2c(=O)[nH]cc(C(=O)N3CCc4ccccc43)c2=O)cc1 | inactive | –
57 | CCOc1ccc(C(=O)NC2CCN(S(=O)(=O)CC)CC2)cc1 | – | 5.41%
58 | CNS(=O)(=O)c1cccc(C(=O)OCc2cc(Cl)cc3c2OCOC3)c1 | – | 4.09%
59 | COCCn1c(SCC(=O)Nc2cc(C)on2)nc2cc(Cl)ccc2c1=O | – | 7.42%
60 | CCN(CC)CCN=CC1=C(O)CNC1=O | – | 19.6%
61 | CCOc1ccccc1N1C(=O)c2ccc(C(=O)Nc3cccnc3)cc2C1=O | inactive | –
62 | C[C@H](NC(=O)NCc1cccs1)C(=O)O | – | 14.4%
63 | CCOC(=O)c1c(C)[nH]c(C)c1C(=O)COC(=O)c1cccc(S(=O)(=O)NC)c1 | – | 2.05%
64 | COc1ccc(NC(=O)/C(C#N)=C/c2ccc(Sc3nncn3C)c([N+](=O)[O-])c2)cc1 | inactive | –
65 | COc1ccc(NC(=O)/C(C#N)=C/c2ccc(Br)o2)cc1 | inactive | –
66 | CCN(c1ccc(NC(=O)COC(=O)c2ccc([N+](=O)[O-])o2)cc1)C(C)C | inactive | –

Row | Compound | outcome | inhibition
67 | CCOC(CCNC(=O)c1cn(C)c(=O)c2c1c1ccccc1n2C)OCC | – | 9.02%
68 | COc1ccccc1-n1c(SCC(=O)NCc2ccc3c(c2)OCO3)nc2cc([N+](=O)[O-])ccc21 | inactive | –
69 | Nc1cc(N)nc(SCc2cc([N+](=O)[O-])cc3c2OCOC3)n1 | – | 12.4%
70 | COCCn1c(N)c(N(Cc2ccccc2)C(=O)C2CCCCC2)c(=O)[nH]c1=O | inactive | –
71 | Cc1ccc(S(=O)(=O)N2CCN(Cc3nc4sc(C)c(C)c4c(=O)[nH]3)CC2)cc1 | – | 9.46%
72 | CCc1ccc(C(=O)Nc2ccc(S(=O)(=O)Nc3nc(C)cc(C)n3)cc2)o1 | – | 8.11%
73 | CCn1ncc(Br)c1C(=O)Nc1sc2c(c1C(N)=O)CCC2 | – | 14.2%
74 | O=C(NC12CC3CC(CC(C3)C1)C2)c1ccc(S(=O)(=O)N2CCOCC2)cc1 | inactive | –
75 | CCOC(=O)CNC(=O)Cn1cnc2c(nnn2-c2ccc(F)cc2)c1=O | – | 1.67%
76 | Cc1nc2nc(COc3ccccc3)[nH]n2c(=O)c1Cc1ccccc1 | inactive | –
77 | O=c1cc2c(n[nH]1)CCCC2 | – | 7.43%
78 | O=C(Nc1cccc(Cl)c1)C1=Cc2cc(Cl)ccc2OC1 | inactive | –
79 | O=C(CSc1ncnc2ccccc12)Nc1cccc(S(=O)(=O)N2CCOCC2)c1 | – | 0.82%
80 | Cc1ccc(NC(=O)/C=C\C(=O)O)c([N+](=O)[O-])c1 | inactive | –
81 | Cc1nc(NC(=O)/C=C/c2ccccc2)sc1C(=O)Nc1ccccc1 | – | 4.73%
82 | CCN(CC)S(=O)(=O)c1cccc(NC(=O)/C=C/c2cccc([N+](=O)[O-])c2)c1 | – | 6.14%
83 | COc1ccc(NC(=O)/C=C/c2ccc(S(=O)(=O)N3CCOCC3)cc2)cc1 | inactive | –
84 | Cc1sc2nc(SCC(=O)N3CCOCC3)[nH]c(=O)c2c1C | inactive | –
85 | Cc1cc(C)cc(C(=O)N2CCC(C(N)=O)CC2)c1 | – | 6.76%
86 | O=C(CNS(=O)(=O)c1ccccc1)OCC(=O)c1ccc(OC(=O)c2ccccc2)cc1 | inactive | –
87 | O=C1CCc2cc(S(=O)(=O)NC(Cc3ccccc3)C(=O)NCC3CCCO3)ccc2N1 (configuration not stated) | – | 7.43%
88 | NC(=O)c1nsnc1-c1ccccc1O | inactive | –

Row | Compound | outcome | inhibition
89 | CC1C=CC=CC=CC=CC=CC=CC=CC(OC2OC(C)C(O)C(N)C2O)CC2OC(O)(CC(O)CC(O)C(O)CCC(O)CC(O)CC(=O)OC(C)C(C)C1O)CC(O)C2C(=O)O (configuration not stated) | – | 25.1%
90 | COc1ccc(S(=O)(=O)N(C)Cc2cccs2)cc1Br | – | 0.68%
91 | O=C(OCn1nnc2ccccc2c1=O)C1=COCCO1 | – | 0.68%
92 | CC(=O)Nc1ccc(N=Nc2ccccc2)cc1 | inactive | –
93 | O=C(NCCNC(=O)c1cc(OCC(F)(F)F)ccc1OCC(F)(F)F)Nc1cccc(C(F)(F)F)c1 | – | 2.73%
94 | Cc1cc(-c2ccccc2)nc(Oc2ccc(C(C)(C)C)cc2)c1S(C)(=O)=O | – | 2.73%
95 | CCc1nnc(NC(=O)CSc2nnc(Cc3ccccc3)n2-c2ccc(OC)cc2)s1 | inactive | –
96 | COc1ccc(CN2CCNC(=O)C2CC(=O)NC2CCCC2)cc1OC (configuration not stated) | – | 11.7%
97 | COc1ccc(C(=O)NC2CC3CCCC(C2)N3CC(C)C)cc1 (configuration not stated) | – | 5.59% [at 50 µM]
98 | C=C1Cn2c(nnc2-c2ccc(Cl)cc2)S1 | – | 3.38%
99 | Cc1ccc(C)c(OCCC(=O)Nc2ccccc2C(=O)NC2CC2)c1 | inactive | –
100 | CCC1CCC2(CC1)NC(=O)N(CC(=O)Nc1ccc(OC)c(Cl)c1)C2=O (configuration not stated) | – | 0.82%
101 | Cc1ccc2c(Cl)cc(Cl)c(OCC(=O)NCc3ccco3)c2n1 | – | 2.03%
102 | CC(C)(C)NC(=O)COC(=O)c1cc(S(=O)(=O)N2CCCCC2)ccc1N1CCOCC1 | – | 14.2%
103 | CCOCCCNC(=O)c1ccccc1Br | inactive | –
104 | O=C1[C@@H]2CSCN2C(=O)CN1CCc1cccc(F)c1 | inactive | –
105 | COc1ccc(C(=O)Cn2c(=N)n(C)c3ccccc32)cc1 | inactive | –
106 | CCn1c(CNC(C)=O)nnc1SCC(=O)c1ccc(Br)cc1 | inactive | –
107 | CCN(c1ccccc1)S(=O)(=O)c1ccc(C(=O)NNC(=O)c2ccccc2F)cc1 | inactive | –
